The structures appear in SMILES notation. Results filed as inconclusive are left out. Values without a mark were called inactive. Calls of active or inactive are those of the source. Unless noted, calls follow the shape of the dose curve; as a rule, active = well fitted curve in the direction sought with a large enough effect in the repeat runs; inconclusive = weak or mixed curves; inactive = no such curve, though single readings can be large; an effect the other way counts as inactive or inconclusive.

Assay [1] in a line: qHTS assay to identify small molecule agonists of the RXR signaling pathway - cell viability counter screen (AID 1159529).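 Also: HEK 293T cells carrying an RXR-alpha UAS beta-lactamase reporter; series mostly up to about 77 µM; nearly all actives have a fitted effect of over 50% in size.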 In outline: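 In this parallel viability measure, GeneBLAzer RXR-alpha HEK 293T cells (2% charcoal-stripped FBS) were given a 5 hr preincubation, treated with compounds 16 hr at 37 C, and read by CellTiter-Glo luminescence.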
Background: qHTS replaces the single test concentration by a dilution series.

Assay [2] is described as follows: qHTS assay to identify small molecule antagonists of the retinoid acid receptor (RAR) signaling pathway - cell viability counter screen (AID 1159551). Also: nearly all actives have a fitted effect of over 35% in size. In outline:
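C3RL4 RARE-luciferase line; cpds + retinol 1 uM final, 6 h, 37 C/5% CO2; CellTiter-Glo ATP luminescence, 30 min RT.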

Assay [3] can be described thus: qHTS assay to identify small molecule antagonists of the retinoic acid receptor (RAR) signaling pathway (AID 1159552; also: nearly all actives have a fitted effect of over 50% in size). In a few lines:
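C3RL4 RARE-luc cells, overnight plating; retinol 1 uM final added right after compound; 6 hr 37 C; luciferase read at 30 min RT.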

Assay [4] can be described thus: qHTS assay to identify small molecule agonists of the retinoic acid receptor (RAR) signaling pathway (AID 1159553). Also: potency is read from the fitted curve at half-maximal effect. In a few lines: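 RARE-luc C3RL4 cells; overnight attachment 37 C/5% CO2; compound (DMSO) 6 hr; luciferase reagent, 30 min RT; luminescence read-out.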
A short description of assay [5]: qHTS assay to identify small molecule antagonists of the estrogen related receptor (ERR) signaling pathway from Tox21 library - cell viability counter screen (AID 1224834). Also: nearly all actives have a fitted effect of over 30% in size. In a few lines: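 Multiplexed viability counter screen in ERR cells: 17.5 h compound exposure at 37 C, CellTiter-Fluor added, 30 min at 37 C/5% CO2, fluorescence read.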
Assay [6] addresses Luciferin 4-monooxygenase (Photinus pyralis) (UniProt P08659). Put plainly: qHTS assay to identify small molecule inhibitors of firefly luciferase (AID 1224835). Also: nearly all actives have a fitted effect of over 25% in size. Also: potency is read from the fitted curve at half-maximal effect. In a few lines: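 Quantitative HTS format; KM concentrations of both substrates. Purified P. pyralis FLuc activity quantified from luminescence images.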
In assay [7] the target is Nuclear receptor subfamily 1 group I member 3 (Homo sapiens) (UniProt Q14994). As to the kind of experiment: qHTS assay to identify small molecule antagonists of the constitutive androstane receptor (CAR) signaling pathway (AID 1224838).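 Also: HepG2 cells stably expressing hCAR with CYP2B6 luciferase reporter stimulated by CITCO; nearly all actives have a fitted effect of over 40% in size.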 In a few lines: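 Read-out: ONE-Glo luciferase luminescence after 30 min at room temperature. HepG2-CYP2B6-hCAR double-stable cells, compounds in 15-point titration plus 50 nM CITCO final, 24 h at 37 C/5% CO2.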

For assay [8] the target is unchanged. Put plainly: qHTS assay to identify small molecule agonists of the constitutive androstane receptor (CAR) signaling pathway (AID 1224839). Also: nearly all actives have a fitted effect of over 15% in size. Also: potency is read from the fitted curve at half-maximal effect.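 As to activation: HepG2 cells stably carrying human CAR and a CYP2B6 luciferase reporter; series mostly up to about 92 µM.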 In outline:
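Double-stable HepG2 cells (hCAR, CYP2B6-2.2kb) seeded 4 h before compound addition. Exposure 24 h with 0.75 uM PK11195 final. Luciferase detected by ONE-Glo.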

A short description of assay [9]: qHTS assay to identify small molecule antagonists of the estrogen related receptor signaling pathway with the pleiotropic PPARgamma coactivator (PGC) from Tox21 10K library (AID 1224841; call rule not given here; also: series mostly up to about 92 µM; actives are mostly falling curves and most rising ones were filed inactive; nearly all actives have a fitted effect of over 50% in size). In outline:
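Luminescence read-out (One-Glo luciferase reagent, 30 min at room temperature) from PGC/ERR cells exposed to DMSO-dissolved test compounds for 18 h at 37 C; cells, 2,000 per well, had been preincubated 6 h before compound transfer.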

Assay [10] in a line: qHTS assay to identify small molecule agonists of the estrogen related receptor signaling pathway with the pleiotropic PPARgamma coactivator (PGC) from Tox21 10K library (AID 1224842). Also: nearly all actives have a fitted effect of over 15% in size. In a few lines:
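PGC/ERR reporter cells (NTP line) were seeded 2,000 per well, rested 6 h at 37 C/5% CO2, then pin-dosed with compounds in DMSO for 18 h at 37 C; luciferase read by One-Glo luminescence after 30 min at room temperature.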

Assay [11] concerns the target Thyrotropin receptor (Homo sapiens) (UniProt P16473). Put plainly: qHTS assay to identify small molecule agonists of the thyroid stimulating hormone receptor (TSHR) signaling pathway (AID 1224843; calls by dose curve; also: nearly all actives have a fitted effect of over 45% in size). In outline:
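Compounds are titrated over 15 concentrations, in triplicate, onto TSHR-HEK293 cells seeded at 800/well. Plates sit 30 min at room temperature before cAMP-d2 and anti-cAMP cryptate are added; signal is read after a further hour.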

Assay [12] is described as follows: qHTS assay to identify small molecule antagonists of the estrogen related receptor signaling pathway with the pleiotropic PPARgamma coactivator (PGC) from Tox21 10K library - cell viability counter screen (AID 1224840; active = well fitted cell-killing curve with a large enough effect in the repeat runs, not every such curve was filed as active; also: nearly all actives have a fitted effect of over 40% in size). In outline: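 Fluorescence read-out of CellTiter-Fluor viability reagent, added after cells had been exposed to compound in DMSO for 17.5 h at 37 C; 30 min development at 37 C/5% CO2. Cells: PGC/ERR line, 2,000/well.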

Assay [13] is described as follows: qHTS assay to identify small molecule agonists of the constitutive androstane receptor (CAR) signaling pathway - cell viability counter screen (AID 1224836). Also: series mostly up to about 92 µM; nearly all actives have a fitted effect of over 45% in size. In a few lines:
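Using CellTiter-Fluor, viability of HepG2 cells harbouring hCAR and CYP2B6-2.2kb was measured following 23 h incubation with a 15-concentration compound series plus PK11195 (0.75 uM final).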

Assay [14] is described as follows: qHTS assay to identify small molecule antagonists of the constitutive androstane receptor (CAR) signaling pathway - cell viability counter screen (AID 1224837). Also: series mostly up to about 92 µM; nearly all actives have a fitted effect of over 45% in size. In a few lines: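 Read-out: CellTiter-Fluor fluorescence after 23 hr at 37 C/5% CO2. Cells: HepG2 double-stable for hCAR and CYP2B6-2.2kb. Compounds tested at 15 concentrations in the presence of CITCO, final concentration 50 nM.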
% is scaled to controls: 0 for no effect and ±100 for the full control effect.

Nuclear receptor subfamily 1 group I member 3 (Homo sapiens), sequence (Q14994 whole entry, looked up): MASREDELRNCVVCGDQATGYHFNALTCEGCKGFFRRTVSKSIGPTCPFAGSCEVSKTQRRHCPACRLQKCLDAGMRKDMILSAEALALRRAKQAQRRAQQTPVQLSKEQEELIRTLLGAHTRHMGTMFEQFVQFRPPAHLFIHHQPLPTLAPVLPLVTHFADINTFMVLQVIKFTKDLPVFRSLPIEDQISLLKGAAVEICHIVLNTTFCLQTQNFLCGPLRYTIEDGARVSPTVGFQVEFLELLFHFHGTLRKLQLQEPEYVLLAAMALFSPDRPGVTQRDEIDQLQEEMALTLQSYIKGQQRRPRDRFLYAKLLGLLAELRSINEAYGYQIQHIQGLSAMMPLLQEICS
Luciferin 4-monooxygenase (Photinus pyralis), sequence (P08659 whole entry, looked up): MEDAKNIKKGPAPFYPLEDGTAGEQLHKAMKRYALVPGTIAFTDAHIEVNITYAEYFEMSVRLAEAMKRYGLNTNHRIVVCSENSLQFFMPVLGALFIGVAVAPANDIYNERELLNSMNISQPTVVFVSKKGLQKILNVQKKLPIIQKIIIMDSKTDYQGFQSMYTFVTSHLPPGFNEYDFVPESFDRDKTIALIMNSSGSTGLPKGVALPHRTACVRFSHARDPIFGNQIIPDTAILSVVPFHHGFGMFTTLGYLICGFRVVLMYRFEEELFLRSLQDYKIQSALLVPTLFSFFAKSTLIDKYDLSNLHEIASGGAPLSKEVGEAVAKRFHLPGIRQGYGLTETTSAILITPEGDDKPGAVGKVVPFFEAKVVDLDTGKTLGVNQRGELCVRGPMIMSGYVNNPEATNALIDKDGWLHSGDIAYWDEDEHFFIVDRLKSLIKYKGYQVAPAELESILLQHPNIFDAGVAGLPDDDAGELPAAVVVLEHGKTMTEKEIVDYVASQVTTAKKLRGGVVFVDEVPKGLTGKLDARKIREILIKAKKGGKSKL
Thyrotropin receptor (Homo sapiens), sequence (P16473 whole entry, looked up): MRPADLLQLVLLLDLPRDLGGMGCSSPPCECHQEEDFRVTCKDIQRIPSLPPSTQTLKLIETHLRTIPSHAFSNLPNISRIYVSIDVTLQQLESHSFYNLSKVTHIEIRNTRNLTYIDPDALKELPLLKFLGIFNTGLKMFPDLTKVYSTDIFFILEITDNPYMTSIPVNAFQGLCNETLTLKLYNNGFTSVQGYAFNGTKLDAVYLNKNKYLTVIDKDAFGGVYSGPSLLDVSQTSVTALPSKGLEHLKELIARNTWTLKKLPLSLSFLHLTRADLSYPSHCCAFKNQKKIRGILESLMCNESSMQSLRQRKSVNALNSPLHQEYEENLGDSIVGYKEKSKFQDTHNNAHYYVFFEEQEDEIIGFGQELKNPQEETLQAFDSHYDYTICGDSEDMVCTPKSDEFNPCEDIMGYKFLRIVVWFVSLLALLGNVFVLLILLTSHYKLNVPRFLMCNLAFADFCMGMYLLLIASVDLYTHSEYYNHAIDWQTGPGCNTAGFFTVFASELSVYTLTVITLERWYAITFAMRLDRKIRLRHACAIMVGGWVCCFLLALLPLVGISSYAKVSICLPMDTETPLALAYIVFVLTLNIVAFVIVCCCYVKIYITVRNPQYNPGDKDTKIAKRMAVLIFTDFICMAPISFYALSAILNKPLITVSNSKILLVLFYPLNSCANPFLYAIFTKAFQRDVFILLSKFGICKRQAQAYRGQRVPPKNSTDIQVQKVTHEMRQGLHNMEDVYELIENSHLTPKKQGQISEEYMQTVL

For `O=CNc1ccccc1`, the Potency entry in assay [1], in [2], in assay [3], in assay [4], in assay [5] and in [6] was “inactive” throughout. In addition, the Potency entry in assay [7], in [8], in [9] and in assay [10] was “inactive” in each case.

Take `CC(=O)c1ccc2c(c1)[C@H](NC(=O)c1ccc(F)cc1)[C@@H](O)C(C)(C)O2`: the Potency entry in assay [1], in assay [2], in [3], in [4], in [6] and in [7] was “inactive” throughout. The Potency entry in assay [8] and in assay [11] was “inactive” each time.

As to `CCOc1ccc(NC(=O)CC(C)=O)cc1`, the Potency result in [1], in assay [2], in assay [3], in [4], in [5] and in assay [6] was “inactive” throughout. Further, the Potency entry in [7], in [8], in [12], in [9] and in assay [10] was “inactive” throughout.

As for `Cc1cccc(OCCOc2cccc(C)c2)c1`, the Potency entry in assay [1], in assay [2], in assay [3], in assay [6], in [13] and in assay [14] was “inactive” throughout. Moreover, the Potency entry in [7], in [12], in [9] and in assay [10] was “inactive” each time. In addition, the Potency in assay [8] is 29 µM (active).

In the case of `CC(C(=O)O)c1ccc(C(=O)c2ccccc2)s1` (stereo not drawn), the Potency result in assay [1], in assay [2], in [5], in assay [13], in assay [14] and in [7] was “inactive” throughout. The Potency entry in [12] was “inactive”. The results for the Potency in assay [4], in [6] and in assay [8] were 8.41 µM (active), 15.5 µM (active) and 16.8 µM (active), respectively.

As to `CC(=O)O[C@@H]1C(=O)O[C@@H]2[C@H]1OC(=O)[C@@H]2OC(C)=O`, the Potency entry in assay [1], in assay [2], in assay [3], in assay [4], in assay [6] and in assay [13] was “inactive” throughout. Besides, the Potency result in assay [14], in [12] and in assay [11] was “inactive” throughout.

For `Cl/C(=C\n1cncn1)c1ccc(Cl)cc1Cl`, the Potency entry in assay [1], in assay [2], in assay [3], in assay [4], in assay [6] and in assay [13] was “inactive” throughout. Moreover, the Potency result in [14], in assay [7], in assay [8], in [12], in [9] and in [10] was “inactive” each time.

On to `CCCCCCCCCCCCCCC1CO1` (stereo not drawn), for which the Potency result in assay [1], in assay [2], in assay [3], in assay [4], in assay [6] and in assay [14] was “inactive” throughout. For the same compound, the Potency entry in assay [12] and in [11] was “inactive” in each case.

Take `CCN(CCO)CCCC(C)Nc1ccnc2cc(Cl)ccc12` (stereo not drawn): the activity change, negative = cytotoxicity is -6.26% [at 6.97 µM] in assay [1], 0.797% [at 8.39 µM] in assay [2] and -10.3% [at 8.39 µM] in assay [14]. The activity, negative = inhibition in [3] is -1.6% [at 8.39 µM]. Besides, the activation in [4] was 0.716% [at 8.36 µM]; in [11] it was -1.08% [at 8.39 µM]. The viability change, negative = cytotoxic was -2.66% [at 8.39 µM] in assay [5], -11% [at 8.39 µM] in [13] and 1.55% [at 8.39 µM] in assay [12].

Turning to `O=C(O)c1cccc(N(Cc2cccnc2)c2ccc(OC(F)F)c(OC(F)F)c2)c1`, the Potency result in [1], in assay [2], in assay [3], in assay [4], in assay [6] and in [13] was “inactive” throughout. For the same compound, the Potency entry in assay [14], in assay [7], in assay [8], in assay [9] and in assay [10] was “inactive” each time.

`CCOc1cc(OCC)c(C(=O)CCC(=O)O)cc1OCC`: the Potency result in assay [1], in assay [2], in assay [4], in assay [5], in [6] and in assay [13] was “inactive” each time. The Potency result in assay [14], in assay [7] and in assay [8] was “inactive” in each case.

The record behind these values is PubChem BioAssay (Tox21).
